Laboratory results reported in paper PMC7862700, “An all-to-all approach to the identification of sequence-specific readers for epigenetic DNA modifications on cytosine”.

Key:
Assay in all cases: DAPPL (digital affinity profiling via proximity ligation, sequencing); 10 mM Tris-HCl pH 7.5, 50 mM NaCl, 1 mM DTT, 4% glycerol, room temperature, 30 min; GST-TFs on glutathione beads, 16-mer random dsDNA library, 0.1% formaldehyde crosslink after washing; high values mean tight binding
Details in all cases: protein: recombinant; tags: N-terminal GST; dsDNA, one strand shown
ERF = molecular target: T1, ERF (Homo sapiens, UniProt P50548 1-548)
T1 sequence: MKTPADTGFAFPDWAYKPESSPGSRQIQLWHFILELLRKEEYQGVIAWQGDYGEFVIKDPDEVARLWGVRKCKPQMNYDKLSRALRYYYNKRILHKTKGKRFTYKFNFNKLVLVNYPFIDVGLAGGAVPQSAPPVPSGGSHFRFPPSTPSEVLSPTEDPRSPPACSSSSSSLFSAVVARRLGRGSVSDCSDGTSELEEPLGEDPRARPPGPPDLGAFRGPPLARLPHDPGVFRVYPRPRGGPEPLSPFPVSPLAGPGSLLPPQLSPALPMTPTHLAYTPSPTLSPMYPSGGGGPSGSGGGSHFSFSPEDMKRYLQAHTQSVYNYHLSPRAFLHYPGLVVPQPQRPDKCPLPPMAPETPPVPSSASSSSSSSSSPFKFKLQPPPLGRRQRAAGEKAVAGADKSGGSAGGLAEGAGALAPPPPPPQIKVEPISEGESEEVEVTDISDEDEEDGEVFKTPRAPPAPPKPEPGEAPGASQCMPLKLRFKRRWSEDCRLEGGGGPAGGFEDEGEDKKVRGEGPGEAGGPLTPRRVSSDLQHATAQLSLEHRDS
Outline: (§1)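 Binding signal is each hexamer's read frequency for a factor divided by its frequency in the tag-only sample. The factors were GST-fused human transcription factors from yeast, captured on glutathione beads, DNA-barcoded and pooled with that sample. Pools were incubated with 200 nmole of a random double-stranded 16-mer DNA library in Tris/NaCl/DTT/glycerol buffer at room temperature for 30 min, then washed, crosslinked with 0.1% formaldehyde, proximity-ligated with BsaI/T4 ligase (1 h, 37 °C), PCR-amplified and sequenced on an Illumina NextSeq500.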

ETV3L = molecular target: T2, ETV3L (Homo sapiens, UniProt Q6ZN32 1-361)
T2 sequence: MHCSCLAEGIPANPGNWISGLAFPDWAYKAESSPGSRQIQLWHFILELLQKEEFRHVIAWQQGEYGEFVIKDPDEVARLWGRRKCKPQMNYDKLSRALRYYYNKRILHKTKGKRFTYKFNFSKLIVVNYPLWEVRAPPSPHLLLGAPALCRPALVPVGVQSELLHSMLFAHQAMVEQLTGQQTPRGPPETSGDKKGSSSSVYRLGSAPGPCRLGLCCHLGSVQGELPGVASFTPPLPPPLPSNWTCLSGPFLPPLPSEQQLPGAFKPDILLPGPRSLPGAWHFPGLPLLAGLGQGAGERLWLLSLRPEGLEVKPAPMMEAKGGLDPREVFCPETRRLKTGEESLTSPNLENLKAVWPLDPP
Outline: as §1

ETS2 = molecular target: T3, ETS2 (Homo sapiens, UniProt P15036 1-469)
T3 sequence: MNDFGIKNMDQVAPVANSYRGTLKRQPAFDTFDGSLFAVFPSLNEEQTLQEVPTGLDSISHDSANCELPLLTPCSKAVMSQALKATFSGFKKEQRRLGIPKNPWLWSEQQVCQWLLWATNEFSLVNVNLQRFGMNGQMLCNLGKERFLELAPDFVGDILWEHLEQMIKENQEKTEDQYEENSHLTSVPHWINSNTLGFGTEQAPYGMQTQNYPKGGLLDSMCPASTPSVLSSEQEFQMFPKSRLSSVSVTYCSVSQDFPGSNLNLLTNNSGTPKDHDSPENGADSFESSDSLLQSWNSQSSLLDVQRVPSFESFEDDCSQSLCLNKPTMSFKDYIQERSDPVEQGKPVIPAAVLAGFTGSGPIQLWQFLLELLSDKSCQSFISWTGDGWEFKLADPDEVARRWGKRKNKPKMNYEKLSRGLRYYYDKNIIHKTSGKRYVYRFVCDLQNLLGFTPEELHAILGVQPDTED
Outline: as §1

SPDEF = molecular target: T4, SPDEF (Homo sapiens, UniProt O95238 1-335)
T4 sequence: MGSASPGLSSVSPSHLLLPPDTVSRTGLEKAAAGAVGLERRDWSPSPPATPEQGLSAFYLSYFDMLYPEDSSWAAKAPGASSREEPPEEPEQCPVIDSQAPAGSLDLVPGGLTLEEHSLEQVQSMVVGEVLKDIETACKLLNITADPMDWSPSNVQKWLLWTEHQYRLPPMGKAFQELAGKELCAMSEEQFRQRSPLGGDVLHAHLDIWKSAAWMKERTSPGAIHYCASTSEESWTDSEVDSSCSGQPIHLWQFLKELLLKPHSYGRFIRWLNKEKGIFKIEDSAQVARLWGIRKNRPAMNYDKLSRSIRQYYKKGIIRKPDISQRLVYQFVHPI
Outline: as §1

ETV7 = molecular target: T5, ETV7 (Homo sapiens, UniProt Q9Y603 1-341)
T5 sequence: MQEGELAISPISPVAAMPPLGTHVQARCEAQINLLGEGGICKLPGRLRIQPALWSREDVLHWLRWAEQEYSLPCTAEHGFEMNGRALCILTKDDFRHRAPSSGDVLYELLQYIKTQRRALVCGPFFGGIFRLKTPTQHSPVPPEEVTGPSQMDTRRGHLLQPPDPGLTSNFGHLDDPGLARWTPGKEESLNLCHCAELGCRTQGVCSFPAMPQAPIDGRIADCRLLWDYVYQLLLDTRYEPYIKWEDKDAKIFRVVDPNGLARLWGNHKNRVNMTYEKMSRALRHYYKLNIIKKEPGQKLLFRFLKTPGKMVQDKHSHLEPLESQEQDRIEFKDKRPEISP
Outline: as §1

ELF5 = molecular target: T6, ELF5 (Homo sapiens, UniProt Q9UKW6-2 1-255)
T6 sequence: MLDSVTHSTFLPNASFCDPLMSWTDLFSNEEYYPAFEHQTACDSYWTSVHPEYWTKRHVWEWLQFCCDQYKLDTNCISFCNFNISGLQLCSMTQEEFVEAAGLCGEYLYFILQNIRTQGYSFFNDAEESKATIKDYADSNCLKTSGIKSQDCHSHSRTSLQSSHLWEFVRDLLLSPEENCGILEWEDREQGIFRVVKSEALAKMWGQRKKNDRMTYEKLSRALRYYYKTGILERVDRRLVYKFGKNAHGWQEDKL
Outline: as §1

ETV3 = molecular target: T7, ETV3 (Homo sapiens, UniProt P41162-2 1-143)
T7 sequence: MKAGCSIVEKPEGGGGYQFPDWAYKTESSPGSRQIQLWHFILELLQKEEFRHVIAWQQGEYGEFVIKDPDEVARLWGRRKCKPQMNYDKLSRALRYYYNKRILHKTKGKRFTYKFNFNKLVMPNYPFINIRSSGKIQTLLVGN
Outline: as §1

ETV6 = ETV6 (Homo sapiens, UniProt P41212 1-452)
Outline: as §1

Chain of ETV6 (P41212 whole entry): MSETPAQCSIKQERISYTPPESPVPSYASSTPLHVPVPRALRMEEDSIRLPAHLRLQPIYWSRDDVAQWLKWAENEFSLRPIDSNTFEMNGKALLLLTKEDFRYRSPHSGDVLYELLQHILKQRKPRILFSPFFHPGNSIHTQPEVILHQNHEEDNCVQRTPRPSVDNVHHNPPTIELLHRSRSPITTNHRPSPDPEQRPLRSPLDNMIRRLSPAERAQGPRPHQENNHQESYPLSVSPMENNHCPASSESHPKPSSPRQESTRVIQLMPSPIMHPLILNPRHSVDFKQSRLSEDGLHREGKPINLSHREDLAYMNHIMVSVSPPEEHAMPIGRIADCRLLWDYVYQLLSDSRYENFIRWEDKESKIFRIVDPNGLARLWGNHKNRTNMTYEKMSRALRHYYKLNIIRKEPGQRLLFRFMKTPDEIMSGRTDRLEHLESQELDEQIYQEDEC

Sequence | binding signal (ERF) | binding signal (ETV3L) | binding signal (ETS2) | binding signal (SPDEF) | binding signal (ETV7) | binding signal (ELF5) | binding signal (ETV3) | binding signal (ETV6)
TATTAC | 1.22 fold enrichment (6-mer frequency, TF over GST control) | 1.2 fold enrichment (6-mer frequency, TF over GST control) | 1.18 fold enrichment (6-mer frequency, TF over GST control) | 1.23 fold enrichment (6-mer frequency, TF over GST control) | 1.16 fold enrichment (6-mer frequency, TF over GST control) | 1.16 fold enrichment (6-mer frequency, TF over GST control) | 1.24 fold enrichment (6-mer frequency, TF over GST control) | 1.28 fold enrichment (6-mer frequency, TF over GST control)
GCCTTA | 1.15 fold enrichment (6-mer frequency, TF over GST control) | 1.04 fold enrichment (6-mer frequency, TF over GST control) | 1.15 fold enrichment (6-mer frequency, TF over GST control) | 1.12 fold enrichment (6-mer frequency, TF over GST control) | 1.18 fold enrichment (6-mer frequency, TF over GST control) | 1.14 fold enrichment (6-mer frequency, TF over GST control) | 1.08 fold enrichment (6-mer frequency, TF over GST control) | 1.07 fold enrichment (6-mer frequency, TF over GST control)
GCTATA | 1.16 fold enrichment (6-mer frequency, TF over GST control) | 1.08 fold enrichment (6-mer frequency, TF over GST control) | 1.14 fold enrichment (6-mer frequency, TF over GST control) | 1.21 fold enrichment (6-mer frequency, TF over GST control) | 1.18 fold enrichment (6-mer frequency, TF over GST control) | 1.15 fold enrichment (6-mer frequency, TF over GST control) | 1.18 fold enrichment (6-mer frequency, TF over GST control) | 1.14 fold enrichment (6-mer frequency, TF over GST control)
TACCCT | 1.28 fold enrichment (6-mer frequency, TF over GST control) | 1.18 fold enrichment (6-mer frequency, TF over GST control) | 1.29 fold enrichment (6-mer frequency, TF over GST control) | 1.29 fold enrichment (6-mer frequency, TF over GST control) | 1.27 fold enrichment (6-mer frequency, TF over GST control) | 1.26 fold enrichment (6-mer frequency, TF over GST control) | 1.25 fold enrichment (6-mer frequency, TF over GST control) | 1.16 fold enrichment (6-mer frequency, TF over GST control)
TCACGA | 1.14 fold enrichment (6-mer frequency, TF over GST control) | 1.04 fold enrichment (6-mer frequency, TF over GST control) | 1.13 fold enrichment (6-mer frequency, TF over GST control) | 1.17 fold enrichment (6-mer frequency, TF over GST control) | 1.16 fold enrichment (6-mer frequency, TF over GST control) | 1.03 fold enrichment (6-mer frequency, TF over GST control) | 1.14 fold enrichment (6-mer frequency, TF over GST control) | 1.16 fold enrichment (6-mer frequency, TF over GST control)
TCGCTC | 1.35 fold enrichment (6-mer frequency, TF over GST control) | 1.37 fold enrichment (6-mer frequency, TF over GST control) | 1.32 fold enrichment (6-mer frequency, TF over GST control) | 1.19 fold enrichment (6-mer frequency, TF over GST control) | 1.02 fold enrichment (6-mer frequency, TF over GST control) | 1.25 fold enrichment (6-mer frequency, TF over GST control) | 1.11 fold enrichment (6-mer frequency, TF over GST control) | 1.28 fold enrichment (6-mer frequency, TF over GST control)
TAAAAG | 1.2 fold enrichment (6-mer frequency, TF over GST control) | 1.1 fold enrichment (6-mer frequency, TF over GST control) | 1.18 fold enrichment (6-mer frequency, TF over GST control) | 1.08 fold enrichment (6-mer frequency, TF over GST control) | 1.19 fold enrichment (6-mer frequency, TF over GST control) | 1.16 fold enrichment (6-mer frequency, TF over GST control) | 1.12 fold enrichment (6-mer frequency, TF over GST control) | 1.23 fold enrichment (6-mer frequency, TF over GST control)
